Several values for one entry are separate records, joined by “and”; a condition that tells them apart may be missing. Equal entries are not always repeated. Inconclusive results are not listed. Entries that show only a call come without a potency. A number with no mark means an inactive call. Activity calls are given as the source filed them. Calls come from the whole dose curve; as a rule, active = well fitted curve in the direction sought with a large enough effect; inconclusive = small, poorly fitted or top-dose-only effect, or another doubt; inactive = no such curve, though single readings can be large; an effect the other way counts as inactive or inconclusive.
Tests used:
[1] = Quantitative highthroughput screen to assess conditional lethalithy of NOMO1 cells grown in RPMI1640 with untreated serum (RPMI+s) (AID 1963876); note: nearly all actives have a fitted effect of over 35% in size
Procedure, shortened: (§1)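 Each medium arm—HPLM with 10% dialyzed FBS, or RPMI1640 with 5 mM glucose and 10% untreated or dialyzed FBS—was screened against an 11-point, 3-fold compound titration for 48 h at 37 °C, with CellTiter-Glo luminescence as endpoint.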

[2] = Quantitative highthroughput screen to assess conditional lethalithy of NOMO1 cells grown in Human Plasma-Like Medium with dialyzed fetal bovine serum (HPLM+ds) (AID 1963878); note: nearly all actives have a fitted effect of over 35% in size
Procedure, shortened: as §1

[3] = Quantitative highthroughput screen to assess conditional lethalithy of P12 Ichikawa cells grown in Human Plasma-Like Medium with dialyzed fetal bovine serum (HPLM+ds) (AID 1963879); settings: Potency: viability; note: nearly all actives have a fitted effect of over 35% in size; for viability: series mostly up to about 46 µM
Procedure, shortened: as §1

[4] = Quantitative highthroughput screen to assess conditional lethalithy of P12 Ichikawa cells grown in RPMI1640 with dialyzed fetal bovine serum (RPMI+ds) (AID 1963880); settings: Potency: P12-Ichikawa viability; note: nearly all actives have a fitted effect of over 35% in size
Procedure, shortened: as §1

[5] = Quantitative highthroughput screen to assess conditional lethalithy of P12 Ichikawa cells grown in RPMI1640 with untreated serum (RPMI+s) (AID 1963881); settings: Potency: viability; note: nearly all actives have a fitted effect of over 35% in size; for viability: series mostly up to about 46 µM
Procedure, shortened: as §1

[6] = Quantitative highthroughput screen to assess conditional lethalithy of SEM cells grown in Human Plasma-Like Medium with dialyzed fetal bovine serum (HPLM+ds) (AID 1963882); note: nearly all actives have a fitted effect of over 35% in size; for viability: series mostly up to about 46 µM
Procedure, shortened: as §1

[7] = Quantitative highthroughput screen to assess conditional lethalithy of SEM cells grown in RPMI1640 with unreated serum (RPMI+s) (AID 1963883); note: nearly all actives have a fitted effect of over 35% in size
Procedure, shortened: as §1

[8] = Quantitative highthroughput screen to assess conditional lethalithy of SEM cells grown in RPMI1640 with dialyzed fetal bovine serum (RPMI+ds) (AID 1963884); note: nearly all actives have a fitted effect of over 35% in size; for viability: series mostly up to about 46 µM
Procedure, shortened: as §1

[9] = Cellular viability qHTS for adrenocortical cancer (ACC) cell line SW-13 (AID 1963989); settings: SW-13 ACC cells viability, CellTiter-Glo, 48 h; activity (max response): stronger effect = lower value; note: nearly all actives have a fitted effect of over 65% in size;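 for activity (max response): cells grown in serum-free medium with ITS supplement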
Procedure, shortened: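 SW-13 cells in ITS-supplemented serum-free DMEM were plated overnight, then exposed for 48 h at 37C to compound titrations (up to 46 uM final). Viability was read by CellTiter-Glo luminescence; four-parameter logistic fits gave IC50 and efficacy.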

[10] = Cellular viability qHTS for adrenocortical cancer (ACC) cell line NCI-H295R (AID 1963990); note: nearly all actives have a fitted effect of over 60% in size
Procedure, shortened: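 Luminescent ATP read-out (CellTiter-Glo, 20 min RT) after 48 h drug exposure of NCI-H295R cells; a titration up to 46 uM final. Data normalized to doxorubicin (100% inhibition) and DMSO (0%); 4-parameter fit gives IC50, max response.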
Potency is the fitted concentration of half-maximal effect.

| SMILES | Potency [1] | Potency [2] | Potency [3] | Potency [4] | Potency [5] | Potency [6] | Potency [7] | Potency [8] | activity (max response) [9] | Potency [10] | Potency [9] |
| --- | --- | --- | --- | --- | --- | --- | --- | --- | --- | --- | --- |
| CCCCN(CCCC)CC(O)c1cc(Cl)cc2c1-c1ccc(Cl)cc1C2=Cc1ccc(Cl)cc1 (stereo unspecified) | inactive | inactive | inactive | inactive | inactive | inactive | inactive | inactive |  |  |  |
| COC(=O)[C@@H]1[C@H]2C[C@@H]3c4[nH]c5ccccc5c4CCN3C[C@@H]2CC[C@@H]1O | 0.526 µM (active) |  | 2.96 µM (active) | 5.26 µM (active) | 3.32 µM (active) | inactive | inactive | inactive |  |  |  |
| CNC(=O)c1ccccc1Sc1ccc2c(C=Cc3ccccn3)n[nH]c2c1 | 2.35 µM (active) | 4.18 µM (active) | 7.43 µM (active) |  |  |  |  | 4.69 µM (active) |  |  |  |
| CC(NCc1ccc2c(c1)nc(NC(=O)c1ccc(-c3cn[nH]c3)s1)n2CC(C)(C)O)C(C)(C)C (stereo unspecified) | 2.64 µM (active) | 1.48 µM (active) |  |  | 2.64 µM (active) | 0.0264 µM (active) | 0.0418 µM (active) | 0.0187 µM (active) |  |  |  |
| C[C@@H]1CC=CC=CC=CC=C[C@@H](O[C@@H]2O[C@H](C)[C@@H](O)[C@H](N)[C@H]2O)C[C@@H]2O[C@](O)(C[C@@H](O)C[C@@H]3O[C@@H]3C=CC(=O)O1)C[C@H](O)[C@@H]2C(=O)O | inactive | inactive |  | inactive | inactive | inactive | inactive | inactive |  |  |  |
| CC(COc1ccccc1)N(CCCl)Cc1ccccc1 (stereo unspecified) | 0.166 µM (active) | 0.209 µM (active) |  | 2.96 µM (active) | 2.64 µM (active) | inactive | inactive | inactive | -3.42% | inactive |  |
| NC[C@@H]1O[C@@H](O[C@H]2[C@@H](O)[C@H](O[C@@H]3[C@@H](O)[C@@H](N)C[C@H](N)[C@H]3O[C@H]3O[C@H](CN)[C@@H](O)[C@@H](O)[C@H]3N)O[C@H]2CO)[C@H](N)[C@@H](O)[C@@H]1O | inactive | inactive | inactive | inactive | inactive | inactive | inactive | inactive |  |  |  |
| CC(=O)Oc1cc2c(s1)CCN(C(C(=O)C1CC1)c1ccccc1F)C2 (stereo unspecified) | 14.8 µM (active) | 4.69 µM (active) |  |  |  | 18.7 µM (active) |  |  | -22.6% and -6.86% | inactive |  |
| O=C(CCCN1CCC(O)(c2ccc(Cl)cc2)CC1)c1ccc(F)cc1 | inactive | inactive | inactive | inactive | inactive | inactive | inactive | inactive |  |  |  |
| COc1nc(-c2ccc3c(c2)OCO3)n(-c2ccc(NC(=O)CSc3ccccc3)cc2)n1 | 23.5 µM (active) | 20.9 µM (active) | inactive | inactive | inactive |  | inactive |  |  | inactive |  |
| CN[C@H](CC(C)C)C(=O)N[C@H]1C(=O)N[C@@H](CC(N)=O)C(=O)N[C@@H]2C(=O)N[C@H]3C(=O)N[C@H](C(=O)N[C@H](C(=O)O)c4cc(O)cc(O)c4-c4cc3ccc4O)[C@H](O)c3ccc(c(Cl)c3)Oc3cc2cc(c3O[C@@H]2O[C@H](CO)[C@@H](O)[C@H](O)[C@@H]2O[C@H]2C[C@](C)(N)[C@H](O)[C@H](C)O2)Oc2ccc(cc2Cl)[C@H]1O | inactive | inactive | inactive |  |  | inactive | inactive | inactive |  |  |  |
| CCCCCCCc1ccc(CCc2cccc(O)c2C(=O)O)cc1 | inactive |  | inactive | inactive | inactive |  |  |  |  |  |  |
| Cc1cnc(Nc2ccc(F)cc2Cl)nc1-c1c[nH]c(C(=O)N[C@H](CO)c2cccc(Cl)c2)c1 | 1.05 µM (active) | 1.66 µM (active) |  |  |  |  |  |  |  | 14.1 µM (active) | 20 µM (active) |
| C=CC(=O)Nc1cccc(Nc2nc(NC3CCC(N(C)C)CC3)nc3c2ncn3C(C)C)c1 (stereo unspecified) | 2.96 µM (active) | 2.35 µM (active) | 3.32 µM (active) | 4.18 µM (active) |  | 1.05 µM (active) | 2.09 µM (active) | 1.05 µM (active) |  |  |  |
| Cc1[nH]c(C=C2C(=O)Nc3ccccc32)c(C)c1CCC(=O)O | 14.8 µM (active) |  | 9.35 µM (active) | 18.7 µM (active) |  |  |  |  |  |  |  |
| O=C(O)C1=NC(C(=O)O)CC(C=CN2c3cc(O)c(OC4OC(CO)C(O)C(O)C4O)cc3CC2C(=O)O)=C1 (stereo unspecified) | inactive | inactive | inactive | inactive | inactive |  | inactive | inactive |  |  |  |
| CC(=CC(=O)Nc1ccccc1C(=O)O)c1ccc2ccccc2c1 | inactive | inactive | inactive | inactive | inactive |  | 23.5 µM (active) |  |  |  |  |
| CN(C)N=Nc1nc[nH]c1C(N)=O | inactive | inactive | 2.64 µM (active) |  |  | inactive |  | 0.833 µM (active) |  |  |  |

Reference: PubChem BioAssay (NCATS)
